Results reported in the supplement of paper PMC6607015.
Structures can show the parent of a compound that is named as a salt.

Experiments:
Settings in all cases: compound concentration in added solution (µM; 5 µl added to 20 µl cells): 10; 18 h
A431 [1] = test: LBPA endosome anti-LBPA integrated intensity (sum per cell), Z-score; higher = more LBPA staining
In short: (§1)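 Per-cell integrated LBPA or filipin intensity, whole-cell or within LBPA endosomes, is expressed as Z-scores normalised in AcuityXpress. HeLa MZ or A431 cells, 3,500 per well in 20 µl, sat on 5 µl of 10 µM compound solution in duplicate 384-well imaging plates for 18 h. They were then fixed in 4% PFA, stained, imaged in four 20× fields per well and segmented using MetaXpress.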

HeLa MZ [2] = test: as above
In short: as §1

A431 [3] = test: whole-cell filipin (free cholesterol) integrated intensity, Z-score; higher = more cholesterol staining
In short: as §1

HeLa MZ [4] = test: as above
In short: as §1

A431 [5] = test: filipin (cholesterol) integrated intensity within LBPA endosomes, Z-score; higher = more cholesterol in LBPA endosomes
In short: as §1

HeLa MZ [6] = test: as above
In short: as §1

| Structure (SMILES) | LBPA endosome anti-LBPA integrated intensity (z-score) (A431 [1]) | LBPA endosome anti-LBPA integrated intensity (z-score) (HeLa MZ [2]) | whole-cell filipin (z-score) (A431 [3]) | whole-cell filipin (z-score) (HeLa MZ [4]) | filipin (z-score) (A431 [5]) | filipin (z-score) (HeLa MZ [6]) |
| --- | --- | --- | --- | --- | --- | --- |
| CNCC(O)c1ccc(O)c(O)c1 (centres undefined) [Racepinephrine HCl] | -0.253 | -0.0976 | 0.725 | 0.18 | -0.509 | -0.366 |
| Clc1cnccn1 [2-Chloropyrazine] | -0.346 | -0.401 | 0.139 | -0.365 | -0.401 | -0.492 |
| CCOc1ccc2c(c1)C(C)=CC(C)(C)N2 [Ethoxyquin] | -0.421 | 0.201 | -0.319 | -0.546 | -0.467 | -0.418 |
| CCCc1cc(=O)[nH]c(=S)[nH]1 [Propylthiouracil] | -0.571 | -0.555 | -0.7 | -0.496 | -0.538 | -0.457 |
| CN(C)CCC(c1ccccc1)c1ccccn1 (centres undefined) [Pheniramine maleate] | -0.513 | 0.0628 | -0.745 | -0.51 | -0.53 | -0.436 |
| CCCCCCCN(CC)CCCC(O)c1ccc(NS(C)(=O)=O)cc1 (centres undefined) [Ibutilide fumarate] | 0.46 | 1.54 | 0.561 | 0.166 | 0.22 | 0.621 |
| Cc1cccc(Nc2ccccc2C(=O)O)c1C [Mefenamic acid] | -0.573 | -1.34 | -0.793 | -0.4 | -0.497 | -0.72 |
| Nc1nc(=O)c2c([nH]1)NC[C@@H](CNc1ccc(C(=O)N[C@@H](CCC(=O)O)C(=O)O)cc1)N2C=O [Folinic acid calcium salt] | -0.476 | -0.265 | -0.437 | -0.13 | -0.451 | -0.42 |
| CCCc1nc(C)c2c(=O)nc(-c3cc(S(=O)(=O)N4CCN(CC)CC4)ccc3OCC)[nH]n12 [Vardenafil] | -0.314 | 1.35 | 0.127 | 0.375 | -0.156 | 0.224 |
| CC(=O)N(O)CCCCCNC(=O)CCC(=O)N(O)CCCCCNC(=O)CCC(=O)N(O)CCCCCN [Deferoxamine mesylate] | -0.408 | -0.755 | 0.541 | -0.469 | -0.422 | -0.499 |
| CCC(=O)OCC(=O)[C@@]1(OC(=O)CC)[C@H](C)C[C@H]2[C@H]3[C@H]([C@@H](O)C[C@@]21C)[C@@]1(C)C=CC(=O)C=C1C[C@H]3Cl [Alclometasone dipropionate] | -0.24 | 0.1 | -0.316 | -0.125 | -0.325 | -0.277 |
| CCCNC(C)C(=O)Nc1c(C)csc1C(=O)OC (centres undefined) [Articaine hydrochloride] | -0.511 | -1.09 | -0.0579 | -0.354 | -0.492 | -0.461 |
| Cc1cccc(N(C)C(=S)Oc2ccc3ccccc3c2)c1 [Tolnaftate] | 0.133 | 0.375 | -0.581 | -0.535 | -0.301 | -0.655 |
| Nc1ccc(O)c(C(=O)O)c1 [Mesalamine] | -0.0986 | 0.304 | 0.385 | 0.263 | -0.341 | -0.247 |
| CN(C)CCOc1ccc(/C(=C(/CCCl)c2ccccc2)c2ccccc2)cc1 [Toremifene] | 2.64 | 0.267 | 2.3 | 1.93 | 2.35 | 3.94 |
| O=c1n(CCCN2CCN(c3cccc(Cl)c3)CC2)nc2ccccn12 [Trazodone hydrochloride] | 0.505 | 2.35 | 0.713 | 1.12 | 0.872 | 1.04 |
| NNCCc1ccccc1 [Phenelzine sulfate] | -0.403 | -0.966 | -0.414 | -0.115 | -0.439 | -0.425 |
| NC(=O)N1c2ccccc2C=Cc2ccccc21 [Carbamazepine] | -0.439 | -0.106 | -0.553 | -0.708 | -0.587 | -0.687 |
| CC(C)c1c(C(=O)Nc2ccccc2)c(-c2ccccc2)c(-c2ccc(F)cc2)n1CC[C@@H](O)C[C@@H](O)CC(=O)O [Atorvastatin] | -0.737 | -0.992 | -0.0189 | -0.402 | -0.543 | -0.45 |
| NS(=O)(=O)c1cc2c(cc1C(F)(F)F)NCNS2(=O)=O [Hydroflumethiazide] | -0.486 | -0.967 | -0.738 | -0.664 | -0.455 | -0.522 |
| Cc1ccc(NC(=O)c2ccc(CN3CCN(C)CC3)cc2)cc1Nc1nccc(-c2cccnc2)n1 [Imatinib] | 3.97 | 1.01 | 2.96 | 3.48 | 4.02 | 3.74 |
| O=C1Cc2cc(CCN3CCN(c4nsc5ccccc45)CC3)c(Cl)cc2N1 [Ziprasidone  Hydrochloride] | 1.04 | 1.09 | 0.285 | 0.974 | 0.571 | 1.31 |

| Structure (SMILES) | LBPA endosome anti-LBPA integrated intensity (z-score) (A431 [1]) | LBPA endosome anti-LBPA integrated intensity (z-score) (HeLa MZ [2]) | whole-cell filipin (z-score) (A431 [3]) | whole-cell filipin (z-score) (HeLa MZ [4]) | filipin (z-score) (A431 [5]) | filipin (z-score) (HeLa MZ [6]) |
| --- | --- | --- | --- | --- | --- | --- |
| CC(=O)Oc1ccc(C(c2ccc(OC(C)=O)cc2)c2ccccn2)cc1 [Bisacodyl] | -0.461 | 0.379 | -0.546 | 0.375 | -0.421 | -0.162 |
| O=C(O)c1cc(-c2ccc(F)cc2F)ccc1O [Diflunisal] | -0.321 | -0.139 | -0.11 | -0.25 | -0.434 | -0.569 |
| CO[C@@]1(NC(=O)C(C(=O)O)c2ccc(O)cc2)C(=O)N2C(C(=O)O)=C(CSc3nnnn3C)CO[C@@H]21 (some centres undefined) [Moxalactam disodium salt] | -0.477 | 0.127 | -0.129 | 0.413 | -0.413 | -0.25 |
| CN(C)C(=O)C(CCN1CCC(O)(c2ccc(Cl)cc2)CC1)(c1ccccc1)c1ccccc1 [Loperamide hydrochloride] | 2.04 | 1.35 | 0.703 | 1.87 | 3.45 | 3.57 |
| CC(NCCc1ccc(O)cc1)C(O)c1ccc(O)cc1 (centres undefined) [Ritodrine hydrochloride] | -0.357 | 0.237 | -0.158 | -0.199 | -0.481 | -0.491 |
| CC(=O)O[C@]1(C(C)=O)CC[C@H]2[C@@H]3C=C(Cl)C4=CC(=O)[C@@H]5C[C@@H]5[C@]4(C)[C@H]3CC[C@@]21C [Cyproterone acetate] | -0.264 | 0.704 | 0.568 | 0.591 | 0.113 | 0.108 |
| CN1CCCN=C1/C=C/c1cccc(O)c1 [Oxantel pamoate] | -0.563 | -0.852 | -0.857 | -0.729 | -0.5 | -0.659 |
| CCN(CC)CCOC(=O)c1ccc(N)cc1 [Procaine hydrochloride] | -0.324 | 0.381 | -1.04 | -0.86 | -0.492 | -0.418 |
| CN(C)CCOC(c1ccccc1)c1ccccc1 [Diphenhydramine hydrochloride] | -0.431 | -0.0117 | -0.136 | -0.63 | -0.485 | -0.0904 |
| CN(N=O)C(=O)N[C@@H](C=O)[C@@H](O)[C@H](O)[C@H](O)CO [Streptozotocin] | -0.585 | -0.52 | -0.71 | -0.525 | -0.474 | -0.51 |
| COc1ccc2c(c1)c(CC(=O)O)c(C)n2C(=O)c1ccc(Cl)cc1 [Indomethacin] | -0.426 | 0.408 | -0.694 | -0.518 | -0.524 | -0.49 |
| C=CC1=C(C(=O)O)N2C(=O)[C@@H](NC(=O)/C(=N\OCC(=O)O)c3csc(N)n3)[C@H]2SC1 [Cefixime] | -0.497 | -0.00426 | -0.828 | -0.585 | -0.573 | -0.64 |
| CCCCOc1ccc(C(=O)CCN2CCCCC2)cc1 [Dyclonine hydrochloride] | 0.717 | 0.215 | 0.502 | -0.794 | 0.482 | -0.156 |
| C#C[C@]1(OC(C)=O)CC[C@H]2[C@@H]3CCC4=C[C@@H](OC(C)=O)CC[C@@H]4[C@H]3CC[C@@]21C [Ethynodiol diacetate] | -0.254 | 0.88 | 0.227 | 0.371 | -0.191 | -0.00334 |
| CC[C@H](C)C(=O)O[C@H]1CCC=C2C=C[C@H](C)[C@H](CC[C@@H]3C[C@@H](O)CC(=O)O3)[C@H]21 [Mevastatin] | -1.03 | -2.17 | -1 | -0.345 | -0.746 | -0.0775 |
| CNCC(O)c1ccc(OC(=O)C(C)(C)C)c(OC(=O)C(C)(C)C)c1 (centres undefined) [Dipivefrin hydrochloride] | 0.303 | -0.643 | 1.75 | 0.0389 | 0.224 | 0.0222 |
| CCC1=C(C)CN(C(=O)NCCc2ccc(S(=O)(=O)NC(=O)N[C@H]3CC[C@H](C)CC3)cc2)C1=O [Glimepiride] | -0.623 | -0.491 | -0.412 | -0.0517 | -0.467 | -0.486 |
| C=C[C@H]1CN2CC[C@H]1C[C@@H]2[C@@H](O)c1ccnc2ccc(OC)cc12 [Quinidine hydrochloride monohydrate] | 0.635 | 0.796 | 0.722 | -0.0406 | 0.638 | 0.436 |
| CCN[C@H]1CN(CCCOC)S(=O)(=O)c2sc(S(N)(=O)=O)cc21 [Brinzolamide] | -0.542 | -0.00126 | -0.549 | -0.378 | -0.517 | -0.377 |
| O=C1O[C@H]([C@@H](O)CO)C(O)=C1O [Ascorbic acid] | -0.608 | -0.991 | -0.369 | 0.278 | -0.529 | -0.527 |
| COc1ccccc1OCC(O)CN1CCN(CC(=O)Nc2c(C)cccc2C)CC1 (centres undefined) [Ranolazine] | -0.238 | 1.53 | -0.112 | -0.533 | -0.352 | -0.221 |
| Cc1cccc(CN2CCN(C(c3ccccc3)c3ccc(Cl)cc3)CC2)c1 (centres undefined) [Meclozine dihydrochloride] | -0.277 | -0.335 | -0.336 | -0.815 | -0.233 | -0.413 |
